A short description of assay [1]: P-glycoprotein substrates identified in KB-8-5-11 adenocarcinoma cell line, qHTS therapeutic library screen (AID 1346987). For activity change, negative = cytotoxicity: series mostly up to about 44 µM. Note: nearly all actives have a fitted effect of over 65% in size. In a few lines:
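Luminescence from CellTiter-Glo, read 5 min after addition, quantified survival of KB-8-5-11 (P-gp-overexpressing) cells exposed to compounds for 72 h. AC50 was derived from concentration-response curves.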
A general note: qHTS replaces the single test concentration by a dilution series.

In assay [2] the test system is Zika virus NS2B-NS3 protease (linked construct). As to the kind of experiment: Primary screen NINDS Rhodamine qHTS for Zika virus inhibitors (AID 1347160). Note: nearly all actives have a fitted effect of over 55% in size. Put shortly:
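Aprotinin served as in-plate control. Conditions: 25 nM linked NS2B-NS3, pH 8.0 Tris buffer, titrated compounds, 15 min preincubation and 15 min reaction with 1.5 microM Rhod110 substrate at room temperature.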

Inconclusive results are not listed. A call without a number means that no potency is given here. Values without a mark were called inactive. Activity calls are given as the source filed them. Calls come from the whole dose curve; as a rule, active = well fitted curve in the direction sought with a large enough effect; inconclusive = small, poorly fitted or top-dose-only effect, or another doubt; inactive = no such curve, though single readings can be large; an effect the other way counts as inactive or inconclusive.

On to `CC1OC(OC2C(OC(=O)[C@]34CCC(C)(C)C[C@H]3C3=CCC5[C@@]6(C)CC[C@H](OC7OC(C(=O)O)C(O)C(O)C7O)C(C)(C)C6CC[C@@]5(C)[C@]3(C)CC4O)OC(CO)C2O)C(O)C(O)C1OC1OCC(O)C(O)C1O` (stereo not given in full), for which the activity change, negative = cytotoxicity in assay [1] is 7.83% [at 9.29 µM]. Further, the Potency result in assay [2] is “inactive”.
As for `O=C(O)CC1(O)C(=O)Nc2ccccc21` (stereo not given), the Potency result in assay [1] and in assay [2] was “inactive” throughout.
Turning to `O=C(O)C[C@H]1CCC(=O)[C@@H]1C/C=C\CCO`, the Potency entry in assay [1] and in assay [2] was “inactive” in each case.
On to `CC1=C2C(=O)C=C(CO)C2C2OC(=O)C(CS(=O)(=O)O)C2C(OC(=O)Cc2ccc(O)cc2)C1` (stereo not given), for which the Potency result in assay [1] and in assay [2] was “inactive” in each case.
With `CC(C)=CCC(O)[C@](C)(O)C1[C@H](O)C[C@@]2(C)C3CC=C4C(C[C@H](O)[C@@H](O[C@@H]5O[C@H](CO)[C@@H](O)[C@H](O)[C@H]5O)C4(C)C)[C@]3(C)C(=O)C[C@]12C` (stereo not given in full), the Potency entry in assay [1] and in assay [2] was “inactive” throughout.
For `Nc1c(-c2ccccc2)nc(Cl)c2c(O)n[nH]c(=O)c12`, the Potency result in assay [1] and in assay [2] was “inactive” in each case.
In the case of `C=C1Cc2c(Cl)cc3[nH]c4c5c3c2[C@@]2(O)[C@@H]1C[C@@H]2C(C)(C)O[C@H]5C1CC[C@@]2(O)[C@@]35O[C@@H]3[C@H]3OC(C)(C)[C@H]3O[C@H]5CC[C@]2(C)[C@@]41C` (stereo not given in full), the Potency result in assay [1] and in assay [2] was “inactive” in each case.
Turning to `O=C1C[C@@]2(C(=O)N1)C(=O)N(Cc1ccc(Br)cc1F)C(=O)c1cccn12`, the Potency result in assay [1] and in assay [2] was “inactive” in each case.
On to `CC(C(=O)Nc1cc(C#N)ccc1CCCC(=O)O)c1ccc(F)c2ccccc12` (stereo not given), for which the Potency result in assay [1] and in assay [2] was “inactive” in each case.
As to `CC(C)CC(=O)OC[C@@]1(O)C[C@@]23CC[C@H]4[C@@](C)(CCC[C@@]4(C)C(=O)O)[C@@H]2CC[C@@H]1C3`, the Potency result in assay [1] and in assay [2] was “inactive” throughout.

The values are drawn from PubChem BioAssay (NCATS).
